We go through 21 compounds from PubChem BioAssay (NCATS).

One assay has as its system C33A. Put plainly: Primary qHTS to identify gynecologic anti-cancer compounds using libraries of approved drugs and bioactive compounds (AID 1345084). Further: nearly all actives have a fitted effect of over 55% in size. Further: potency means the concentration at half of the fitted maximal effect. Particulars: Gynecologic cancer cell panel viability, ATPlite luminescence, 48 h; series mostly up to 57.5 µM. The gist of the method: (§1)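 Cell viability after 48 h drug treatment, ATPlite luminescence readout; five doses.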

In the next assay the test system is CAOV3. The description is as above. Particulars: Gynecologic cancer cell panel viability, ATPlite luminescence, 48 h; series mostly up to 57.5 µM. The gist of the method: as §1
Another assay has as its system CASKI. Described as above. Particulars: Gynecologic cancer cell panel viability, ATPlite luminescence, 48 h; series mostly up to 57.5 µM. The gist of the method: as §1
For the next assay, the system named is Es-2. The assay is described as above. Particulars: Gynecologic cancer cell panel viability, ATPlite luminescence, 48 h; series mostly up to 57.5 µM. The gist of the method: as §1
The subject of the next assay is HeLa. The description is as above. Particulars: Gynecologic cancer cell panel viability, ATPlite luminescence, 48 h; series mostly up to 57.5 µM. The gist of the method: as §1
The test system of a further assay is Hek293T. The description is as above. Particulars: Gynecologic cancer cell panel viability, ATPlite luminescence, 48 h, control line for the selectivity index; series mostly up to 57.5 µM. The gist of the method: as §1
In the next assay the test system is JEG-3. The assay is described as above. Particulars: Gynecologic cancer cell panel viability, ATPlite luminescence, 48 h; series mostly up to 57.5 µM. The gist of the method:
as §1

Another assay has as its system PA-1. Described as above. Particulars: Gynecologic cancer cell panel viability, ATPlite luminescence, 48 h; series mostly up to 57.5 µM. The gist of the method: as §1
A further assay concerns Tov-21-G. Described as above. Particulars: Gynecologic cancer cell panel viability, ATPlite luminescence, 48 h; series mostly up to 57.5 µM. The gist of the method: as §1
The next assay deals with Tov112D. Described as above. Particulars: Gynecologic cancer cell panel viability, ATPlite luminescence, 48 h; series mostly up to 57.5 µM. The gist of the method:
as §1

The nature of assay [1]: Drug repurposing screens with cells derived from glioblastoma tumor samples (AID 1345199). Further: nearly all actives have a fitted effect of over 40% in size. Further: potency means the concentration at half of the fitted maximal effect. Particulars: GBM patient neurospheres viability, ATP luminescence, 48 h; Potency: tumour line A unless noted; series mostly up to 45.9 µM. The gist of the method: (§2)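 Four patient lines of CD133+ GBM neurospheres were screened at several concentrations; hits were retested in those lines plus three slower-growing GBM lines, using 48-hour treatment and ATP-based viability.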

The test system of another assay is astro. Described as above. Particulars: viability, ATP luminescence, 48 h; series mostly up to 45.9 µM. The gist of the method:
as §2

In another assay the test system is SKOV3. Put plainly: Primary qHTS to identify gynecologic anti-cancer compounds using libraries of approved drugs and bioactive compounds (AID 1345084). Further: nearly all actives have a fitted effect of over 55% in size. Further: potency means the concentration at half of the fitted maximal effect. Particulars: Gynecologic cancer cell panel viability, ATPlite luminescence, 48 h; series mostly up to 57.5 µM. The gist of the method: as §1
The next assay deals with OV90. The assay is described as above. Particulars: Gynecologic cancer cell panel viability, ATPlite luminescence, 48 h; series mostly up to 57.5 µM. The gist of the method:
as §1

Assay [2] addresses Nuclear receptor subfamily 1 group I member 2 (Rattus norvegicus) (UniProt Q9R1A7). Put plainly: qHTS assay for small molecule activators of the rat pregnane X receptor (rPXR) signaling pathway (AID 651751; call rule not given here; further: 0% is about no effect). Particulars: rPXR reporter cells, luciferase (One-Glo), 24 h.
A short description of assay [3]: qHTS assay for small molecule activators of the human pregnane X receptor (PXR) signaling pathway (AID 720659; call rule not given here; further: 0% is about no effect).
The subject of a further assay is WaGa. In words: qHTS assay to identify novel small-molecules to repurpose for Merkel cell carcinoma treatment (AID 1296009). Further: potency means the concentration at half of the fitted maximal effect; nearly all actives have a fitted effect of over 60% in size. Particulars: MCC and control cell lines, CellTiter-Glo viability, 72 h; series mostly up to 46 µM. The gist of the method: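 Cells exposed to NPC (8-point) and MIPE (11-point) compound dilutions for 72 hr at 37 degree celsius; viability read by CellTiter-Glo luminescence, normalized to no-cell and DMSO in-plate controls.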

Assay [4] in a line: qHTS assay to identify inhibitors of the type 1 interferon - major histocompatibility complex class I in skeletal muscle: Counter screen cell viability and HiBit confirmation (AID 1347412). Further: potency means the concentration at half of the fitted maximal effect. On activity change, negative = inhibition: on the % scale 0 is the no-effect control and ±100 the full control effect. On all read-outs here: nearly all actives have a fitted effect of over 60% in size. Particulars: iHSKM muscle cells + IFN-b, HiBiT or CellTiter-Glo, 24 h; for Potency: HiBiT; for activity change, negative = inhibition: Viability, at 45.9 µM (top of the series). The gist of the method:
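Duplicate plates, pinned identically: one read for HiBiT-tagged endogenous HLA-B luminescence, the other for ATP-content viability via CellTiter Glo. Cells were genome-engineered human myoblasts given 4 ng/ml IFN-b; compounds 12-pt, 1:3 from 46 uM final; 24 hr exposure.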

Several values for one entry are separate records, joined by “and”; a condition that tells them apart may be missing. Equal entries are not always repeated. Values without a mark were called inactive. Records with an inconclusive call do not appear. Activity calls are given as the source filed them. Unless noted, the call rests on the fitted dose curve; in most records, active means well fitted curve in the direction sought with a large enough effect; inconclusive means small, poorly fitted or top-dose-only effect, or another doubt; inactive means no such curve, though single readings can be large; an effect the other way counts as inactive or inconclusive.

Nuclear receptor subfamily 1 group I member 2 (Rattus norvegicus), sequence (Q9R1A7 whole entry, looked up): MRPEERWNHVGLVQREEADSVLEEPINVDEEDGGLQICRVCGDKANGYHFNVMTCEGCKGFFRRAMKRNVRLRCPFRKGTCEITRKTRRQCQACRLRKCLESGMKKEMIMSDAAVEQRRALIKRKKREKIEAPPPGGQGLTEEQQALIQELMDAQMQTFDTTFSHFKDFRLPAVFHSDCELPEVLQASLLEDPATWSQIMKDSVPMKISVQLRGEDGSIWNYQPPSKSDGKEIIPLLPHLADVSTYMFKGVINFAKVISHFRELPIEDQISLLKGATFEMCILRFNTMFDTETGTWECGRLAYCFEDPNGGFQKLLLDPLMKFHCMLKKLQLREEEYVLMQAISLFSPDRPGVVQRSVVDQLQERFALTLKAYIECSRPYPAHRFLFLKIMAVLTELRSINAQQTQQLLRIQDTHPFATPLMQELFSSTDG

Consider `O=S(=O)(c1ccc(Cl)cc1)c1ccc(Cl)cc1`, for which the Potency entry in the assay with C33A, in the assay on CAOV3, in the assay with CASKI, in the assay with Es-2, with HeLa and with Hek293T was “inactive” in each case. In addition, the Potency entry (in the assay on JEG-3; in the assay on PA-1; in the assay with Tov-21-G; in the assay with Tov112D; in [1]; with astro) was “inactive” in each case.
As to `O=C(Nc1ccccc1-c1ccc(Cl)cc1)c1cccnc1Cl`, the Potency entry in the assay with C33A, in the assay on CAOV3, in the assay with CASKI, in the assay with Es-2, in the assay with HeLa and with Hek293T was “inactive” each time. In addition, the Potency entry with JEG-3, with PA-1, in the assay with SKOV3, in the assay on Tov-21-G, in the assay on Tov112D and with astro was “inactive” throughout.
Take `O=S(=O)(O)C(F)(F)C(F)(F)C(F)(F)C(F)(F)C(F)(F)C(F)(F)C(F)(F)C(F)(F)F`: the Potency result with C33A, in the assay on CAOV3, with CASKI, with Es-2, with HeLa and in the assay on Hek293T was “inactive” in each case. The Potency result in the assay with JEG-3, with OV90, with PA-1, with SKOV3, with Tov-21-G and with Tov112D was “inactive” each time. For the same compound, the Potency result in assay [1] is “inactive”. In addition, the max response in assay [2] was 2.44% and 1.44%. Besides, the call in assay [3] was inactive.
Consider `CC[C@@]1(O)C(=O)OCc2c1cc1n(c2=O)Cc2cc3ccccc3nc2-1`, for which the Potency with WaGa was 20.9 nM (active); in assay [4], 1.76 µM (active) and 1.98 µM (active). In [4], the activity change, negative = inhibition is -5.85% and -9.34%.
Turning to `CCOC(=O)Nc1ccc(NCc2ccc(F)cc2)cc1N`, the Potency result with C33A, with CAOV3, in the assay with CASKI, in the assay with Es-2, in the assay on HeLa and with Hek293T was “inactive” throughout. In addition, the Potency entry with JEG-3, in the assay with OV90, with PA-1, in the assay on SKOV3, in the assay on Tov-21-G and with Tov112D was “inactive” each time.
Take `Cc1ccccc1-n1c(Cn2ncc3c(N)ncnc32)nc2cccc(C)c2c1=O`: the Potency result in the assay with C33A, with CAOV3, in the assay on CASKI, in the assay with Es-2, in the assay on HeLa and in the assay with Hek293T was “inactive” in each case. The Potency result with JEG-3, with OV90, in the assay on PA-1, in the assay with SKOV3, in the assay on Tov-21-G and in the assay on Tov112D was “inactive” in each case.
As to `CC(C)[C@]12O[C@H]1[C@@H]1O[C@]13[C@]1(O[C@H]1C[C@H]1C4=C(CC[C@@]13C)C(=O)OC4)[C@@H]2O`, the Potency in the assay with C33A was 708 nM (active); in the assay with CASKI, 199 nM (active); in the assay on Es-2, 100 nM (active); with HeLa it was 158 nM (active); in the assay with PA-1, 100 nM (active); in the assay with Tov112D it was 100 nM (active). In addition, the Potency in [4] is 62.5 nM (active). The activity change, negative = inhibition in [4] is -10.5%.
On to `CO/C=C(/C(=O)OC)c1ccccc1Oc1cc(Oc2ccccc2C#N)ncn1`, for which the Potency in the assay with Es-2 is 31600 nM (active); in the assay on Hek293T, 17800 nM (active); with OV90, 17800 nM (active); with SKOV3 it was 7940 nM (active); in the assay on astro, 14100 nM (active).
Regarding `O=[N+]([O-])c1cc([N+](=O)[O-])c2ccccc2c1`, the Potency result in the assay with CAOV3, in the assay on CASKI, in the assay on Es-2, in the assay on Hek293T, in the assay on JEG-3 and in the assay on OV90 was “inactive” each time. Also, the Potency result (in the assay with PA-1; in the assay on Tov-21-G; in the assay with Tov112D; in assay [1]) was “inactive” throughout. Moreover, in assay [3], the result was inactive.
On to `CCC1(CCC(C)C)C(=O)NC(=O)NC1=O`, for which the Potency entry in the assay on C33A, with CASKI, in the assay on Es-2, in the assay on Hek293T, in the assay with JEG-3 and with OV90 was “inactive” in each case. In addition, the Potency entry (with PA-1; with Tov-21-G; in the assay on Tov112D; in [1]; in the assay on astro) was “inactive” in each case.
For `CC1=C(O)C(=O)C=C2C1=CC=C1[C@@]2(C)CC[C@@]2(C)[C@@H]3C[C@](C)(C(=O)O)CC[C@]3(C)CC[C@]12C`, the Potency in [4] is 787 nM (active).
Consider `CN(C)NC(=O)CCC(=O)O`, for which, in assay [2], the max response was -0.418% and -0.734%.
For `CCO/N=C(\CC)C1=C(O)CC(c2c(C)cc(C)cc2C)CC1=O` (stereo not given), the Potency result with C33A, in the assay on CAOV3, in the assay with CASKI, in the assay on Es-2, with HeLa and with Hek293T was “inactive” each time. Besides, the Potency entry (with OV90; in the assay with PA-1; with SKOV3; with Tov-21-G; with Tov112D; in assay [1]) was “inactive” each time. Also, the Potency result with astro was “inactive”.
As for `COc1ccc(C(c2ccc(OC)cc2)C(Cl)(Cl)Cl)cc1`, the Potency result in the assay with C33A, with Es-2, in the assay with Hek293T, in the assay with JEG-3, in the assay with PA-1 and in the assay with Tov-21-G was “inactive” in each case. The Potency result in the assay with Tov112D is “inactive”.
For `Cc1c(C(=O)Nc2cccc(C(F)(F)F)c2)cc(-c2ccccc2)n1CCCN1CCOCC1`, the Potency result in the assay with C33A, in the assay with CAOV3, with Es-2, in the assay with HeLa, in the assay on Hek293T and with JEG-3 was “inactive” each time. Also, the Potency entry in the assay on OV90, in the assay with PA-1, in the assay on SKOV3, in the assay on Tov-21-G and in the assay on Tov112D was “inactive” each time.
Consider `CCCCc1ccc(C(=O)O)nc1`, for which the Potency result (in assay [1]; in the assay on astro) was “inactive” throughout.
As for `C/C=C(/C)C(=O)O[C@H]1C(C)=C2[C@H]([C@@H]1OC(=O)CCCCCCC)[C@@](C)(OC(C)=O)C[C@H](OC(=O)CCC)[C@@]1(O)[C@H]2OC(=O)[C@@]1(C)O`, the Potency was 20000 nM (active) in the assay with C33A; 316 nM (active) with Es-2; 447 nM (active) with HeLa; 447 nM (active) in the assay on JEG-3; 158 nM (active) in the assay on PA-1; 501 nM (active) in the assay with Tov112D. For the same compound, the Potency in [4] is 7.9 nM (active).
Regarding `COc1ccc(N(C(=O)Oc2c(C)cccc2C)c2ccnc(Nc3ccc(N4CCN(C)CC4)cc3)n2)c(OC)c1`, the Potency result with CAOV3, in the assay with CASKI, in the assay with Hek293T, in the assay with JEG-3 and with OV90 was “inactive” throughout.
As for `Nc1ccc(Cl)cc1N`, the Potency entry in the assay with CAOV3, in the assay on Es-2, in the assay on HeLa, with Hek293T, in the assay on JEG-3 and with PA-1 was “inactive” in each case. Further, in the assay on Tov112D, the Potency result was “inactive”.
In the case of `O=[N+]([O-])c1c2ccccc2cc2ccccc12`, the Potency entry in the assay with C33A, in the assay on CAOV3, in the assay with CASKI, in the assay on Es-2, in the assay with Hek293T and with JEG-3 was “inactive” in each case. Besides, the Potency result in the assay on OV90, with PA-1, in the assay on Tov-21-G, with Tov112D and with astro was “inactive” throughout.
As for `C=CCC1=C(C)C(OC(=O)C2C(C=C(C)C)C2(C)C)CC1=O` (stereo not given), the Potency entry with C33A, in the assay on CASKI, in the assay on Es-2, in the assay on HeLa, in the assay on Hek293T and in the assay on JEG-3 was “inactive” each time. The Potency result with OV90, in the assay on Tov-21-G and with Tov112D was “inactive” each time.
